PubChem BioAssay (Tox21)
Unmarked numbers belong to inactive results. Inconclusive results are not listed. Entries that show only a call come without a potency. The source made the active and inactive calls. Calls follow the shape of the dose curve; as a rule, active = well fitted curve in the direction sought with a large enough effect in the repeat runs; inconclusive = weak or mixed curves; inactive = no such curve, though single readings can be large; an effect the other way counts as inactive or inconclusive.

Key:
[1] = qHTS RealTime-Glo MT Cell Viability Assay in HepG2 cells - 24 hour (AID 1224867); also: nearly all actives have a fitted effect of over 50% in size
Procedure, shortened: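 Viability was tracked continuously by NanoLuc luminescence from prosubstrate reduced by living HepG2 cells, at successive time points over 40 h of compound exposure. Cells with reagent were preincubated 5 h at 37 °C before compound addition.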

[2] = A CellTox Green Cytotoxicity Assay to monitor cytotoxicity in HEK293 cells - 0 hour (AID 1224869); also: nearly all actives have a fitted effect of over 50% in size
Procedure, shortened: (§1)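 Nonlytic real-time cytotoxicity: HEK293 + CellTox Green reagent plated, 5 h preincubation, pintool compound addition (23 nL in DMSO), 37 C for 40 h, fluorescence measured at successive time points.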

[3] = A CellTox Green Cytotoxicity Assay to monitor cytotoxicity in HEK293 cells - 40 hour (AID 1224871); also: nearly all actives have a fitted effect of over 45% in size
Procedure, shortened: as §1

[4] = qHTS RealTime-Glo MT Cell Viability Assay in HEK293 cells - 40 hour (AID 1224874); conditions: RealTime-Glo luminescence; max response: hits give low values; also: nearly all actives have a fitted effect of over 50% in size; also: potency is read from the fitted curve at half-maximal effect
Procedure, shortened: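 Cells were seeded together with NanoLuc luciferase and a prosubstrate that viable cells reduce to a luciferase substrate. After a 5 h incubation at 37 C/5% CO2, compounds were added and luminescence was measured repeatedly during 40 h of treatment.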

[5] = A CellTox Green Cytotoxicity Assay to monitor cytotoxicity in HEK293 cells - 24 hour (AID 1224875); also: series mostly up to about 77 µM; nearly all actives have a fitted effect of over 45% in size
Procedure, shortened: as §1

[6] = A CellTox Green Cytotoxicity Assay to monitor cytotoxicity in HepG2 cells - 16 hour (AID 1224876); also: nearly all actives have a fitted effect of over 45% in size; also: potency is read from the fitted curve at half-maximal effect
Procedure, shortened: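 Read-out is fluorescence of a cyanine dye excluded from live cells that stains DNA of dead HepG2 cells, with signal proportional to cytotoxicity. Plates were read at 0, 8, 16, 24, 32 and 40 h after compound addition.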

[7] = qHTS RealTime-Glo MT Cell Viability Assay in HepG2 cells - 40 hour (AID 1224870); also: nearly all actives have a fitted effect of over 50% in size
Procedure, shortened: (§2)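 Real-time viability: cells seeded at 600 per well together with NanoLuc and cell-permeant prosubstrate, compounds added after 5 h incubation. Luminescence tracked at 0, 8, 16, 24, 32 and 40 h of exposure.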

[8] = qHTS RealTime-Glo MT Cell Viability Assay in HEK293 cells - 16 hour (AID 1224872); also: nearly all actives have a fitted effect of over 50% in size; also: potency is read from the fitted curve at half-maximal effect; as to activity change, negative = cytotoxicity: top concentration of the series differs between compounds
Procedure, shortened: (§3)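 Viability tracked continuously by luminescence as live cells reduce a prosubstrate for NanoLuc; HEK293 cells preincubated 5 h, compound-treated at 37 C, and read at 0, 8, 16, 24, 32 and 40 h.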

[9] = qHTS RealTime-Glo MT Cell Viability Assay in HepG2 cells - 8 hour (AID 1224873); also: nearly all actives have a fitted effect of over 55% in size
Procedure, shortened: as §2

[10] = qHTS RealTime-Glo MT Cell Viability Assay in HEK293 cells - 32 hour (AID 1224868)
Procedure, shortened: as §3

For CCOC(=O)CC#N, the outcome [1] was “inactive”, the Potency [2] was “inactive” and the Potency [3] was “inactive”. For the same molecule, the max response [4] was -0.316%, the Potency [5] was “inactive” and the Potency [6] was “inactive”.
With CN=C(NC#N)NCCSCc1csc(N=C(N)N)n1 the outcome [1] was “inactive”, the Potency [2] was “inactive” and the outcome [7] was “inactive”. For the same molecule, the Potency [3] was “inactive”, the Potency [8] was “inactive” and the outcome [9] was “inactive”. For the same molecule, the max response [4] was 1.73%, the Potency [5] was “inactive” and the Potency [6] was “inactive”.
In the case of CCC1COC(=O)O1 (configuration not stated), the outcome [1] was “inactive”, the Potency [2] was “inactive” and the outcome [7] was “inactive”. For the same molecule, the Potency [3] was “inactive”, the Potency [8] was “inactive” and the max response [4] was -0.285%. The Potency [5] was “inactive” and the Potency [6] was “inactive”.
Work on BrC/C=C/CBr yielded an activity change, negative = cytotoxicity [1] of 3.48% [at 15.8 µM], a cytotoxicity [2] of 0.203% [at 15.8 µM] and an activity change, negative = cytotoxic [7] of -1.8% [at 15.8 µM]. The cytotoxicity increase [3] was 1.51% [at 15.8 µM], the max response [4] was -1.67% and the activity change [5] was 2.67% [at 15.8 µM, hits give high values]. The cytotoxicity increase [6] was -13.9% [at 15.8 µM].
For CCCO, the outcome [1] was “inactive”, the Potency [2] was “inactive” and the outcome [7] was “inactive”. For the same molecule, the Potency [3] was “inactive”, the Potency [8] was “inactive” and the outcome [9] was “inactive”. For the same molecule, the max response [4] was 1.64%, the Potency [5] was “inactive” and the Potency [6] was “inactive”.
With CN(C1CCCCC1)S(=O)(=O)c1ccccc1N the outcome [1] was “inactive”, the Potency [2] was “inactive” and the outcome [7] was “inactive”. For the same molecule, the Potency [3] was “inactive”, the outcome [9] was “inactive” and the Potency [5] was “inactive”. For the same molecule, the Potency [6] was “inactive”.
With Oc1ccccc1Cc1ccccc1O the outcome [1] was “inactive”, the Potency [2] was “inactive” and the Potency [3] was “inactive”. For the same molecule, the outcome [9] was “inactive”, the Potency [5] was “inactive” and the Potency [6] was “inactive”.
For CCCCC(CC)CNC(=O)CC(C)OC(=O)CCC(=O)O (configuration not stated), the outcome [1] was “inactive”, the Potency [2] was “inactive” and the outcome [7] was “inactive”. For the same molecule, the Potency [3] was “inactive”, the Potency [8] was “inactive” and the outcome [9] was “inactive”. The max response [4] was 3.69%, the Potency [5] was “inactive” and the Potency [6] was 23.9 µM (active).
For COc1cc2c(Nc3ccc(Br)cc3F)ncnc2cc1OCC1CCN(C)CC1, the outcome [1] was “inactive”, the Potency [2] was “inactive” and the outcome [7] was “inactive”. The Potency [3] was “inactive”, the Potency [8] was “inactive” and the outcome [9] was “inactive”. For the same molecule, the max response [4] was 6.99%, the Potency [5] was “inactive” and the Potency [6] was “inactive”.
In the case of O=P(O)(O)OCC(O)CO (configuration not stated), the outcome [1] was “inactive”, the Potency [2] was “inactive” and the outcome [7] was “inactive”. For the same molecule, the Potency [3] was “inactive”, the max response [4] was -2.63% and the Potency [5] was “inactive”. The Potency [6] was “inactive”.
With C1=C\CC/C=C\CC/1 the outcome [1] was “inactive”, the Potency [2] was “inactive” and the outcome [7] was “inactive”. The Potency [3] was “inactive”, the Potency [8] was “inactive” and the max response [4] was 16.6%. For the same molecule, the Potency [5] was “inactive” and the Potency [6] was “inactive”.
With CC1=NN(c2ccc(S(=O)(=O)O)cc2)C(=O)C1N=Nc1ccccc1 (configuration not stated) the outcome [1] was “inactive”, the Potency [2] was “inactive” and the outcome [7] was “inactive”. For the same molecule, the Potency [3] was “inactive”, the Potency [5] was “inactive” and the Potency [6] was “inactive”.
With COCC(=O)Nc1c(I)c(C(=O)NCC(O)CO)c(I)c(C(=O)N(C)CC(O)CO)c1I (configuration not stated) the outcome [1] was “inactive”, the Potency [2] was “inactive” and the outcome [7] was “inactive”. For the same molecule, the Potency [3] was “inactive”, the outcome [9] was “inactive” and the Potency [5] was “inactive”. The Potency [6] was “inactive”.
In the case of Cc1nc2n(c(=O)c1CCN1CCC(C(=O)c3ccc(F)cc3)CC1)CCS2, the outcome [1] was “inactive”, the Potency [2] was “inactive” and the outcome [7] was “inactive”. The Potency [3] was “inactive”, the Potency [8] was 9.52 µM (active) and the outcome [9] was “inactive”. The Potency [4] was 6.01 µM (active), the Potency [5] was “inactive” and the Potency [6] was “inactive”.
With CCCCC[Si](OCC)(OCC)OCC the outcome [1] was “inactive”, the Potency [2] was “inactive” and the outcome [7] was “inactive”. For the same molecule, the Potency [3] was “inactive”, the outcome [9] was “inactive” and the max response [4] was -19.8%. The Potency [5] was “inactive” and the Potency [6] was “inactive”.
With CCCCCCCCOC(C)=O the outcome [1] was “inactive”, the Potency [2] was “inactive” and the Potency [3] was “inactive”. For the same molecule, the Potency [8] was “inactive”, the max response [4] was 7.81% and the Potency [5] was “inactive”. The Potency [6] was “inactive”.
For c1ccc(CNc2ncnc3nc[nH]c23)cc1, the outcome [1] was “inactive”, the Potency [2] was “inactive” and the outcome [7] was “inactive”. For the same molecule, the Potency [3] was “inactive”, the Potency [5] was “inactive” and the Potency [6] was “inactive”.
With CCOc1ccc(NC(=O)OC(C)C)cc1OCC the outcome [1] was “inactive”, the Potency [2] was “inactive” and the outcome [7] was “inactive”. For the same molecule, the Potency [3] was “inactive”, the outcome [9] was “inactive” and the Potency [5] was “inactive”. For the same molecule, the Potency [6] was “inactive”.
For CC(C)CCO, the Potency [10] was “inactive”, the Potency [2] was “inactive” and the outcome [7] was “inactive”. For the same molecule, the Potency [3] was “inactive”, the Potency [8] was “inactive” and the max response [4] was 3.55%. The Potency [5] was “inactive” and the Potency [6] was “inactive”.
In the case of F[Si-2](F)(F)(F)(F)F, the outcome [1] was “inactive”, the Potency [2] was “inactive” and the outcome [7] was “inactive”. For the same molecule, the Potency [3] was “inactive”, the Potency [8] was “inactive” and the max response [4] was -1.11%. The Potency [5] was “inactive” and the Potency [6] was “inactive”.
With CCCCOC(=O)[C@@H](C)Oc1ccc(Oc2ccc(C(F)(F)F)cn2)cc1 the outcome [1] was “inactive”, the Potency [2] was “inactive” and the outcome [7] was “inactive”. For the same molecule, the Potency [3] was “inactive”, the Potency [8] was 31.1 µM (active) and the outcome [9] was “inactive”. For the same molecule, the Potency [5] was “inactive” and the Potency [6] was “inactive”.
In the case of NC(=O)C1(N2CCCCC2)CCN(CCCC(=O)c2ccc(F)cc2)CC1, the outcome [1] was “inactive”, the Potency [2] was “inactive” and the outcome [7] was “inactive”. The Potency [3] was “inactive”, the Potency [8] was “inactive” and the outcome [9] was “inactive”. The max response [4] was -22.3%, the Potency [5] was “inactive” and the Potency [6] was “inactive”.
With CC(=O)Nc1ccc(C)cc1 the outcome [1] was “inactive”, the Potency [2] was “inactive” and the Potency [3] was “inactive”. For the same molecule, the Potency [8] was “inactive”, the outcome [9] was “inactive” and the max response [4] was -5.67%. For the same molecule, the Potency [5] was “inactive” and the Potency [6] was “inactive”.
For Cc1ccc(C(=O)C(=O)O)cc1C, the outcome [1] was “inactive”, the Potency [2] was “inactive” and the outcome [7] was “inactive”. The Potency [3] was “inactive”, the Potency [8] was “inactive” and the outcome [9] was “inactive”. For the same molecule, the max response [4] was -0.829%, the Potency [5] was “inactive” and the Potency [6] was “inactive”.
For CC(C)C(=O)Nc1cccc(C(F)(F)F)c1, the outcome [1] was “inactive”, the Potency [2] was “inactive” and the outcome [7] was “inactive”. For the same molecule, the Potency [3] was “inactive”, the max response [4] was -2.33% and the Potency [5] was “inactive”. For the same molecule, the Potency [6] was “inactive”.
For CC(=O)OC(C(=O)c1ccccc1)c1ccccc1 (configuration not stated), the outcome [1] was “inactive”, the Potency [2] was “inactive” and the outcome [7] was “inactive”. The Potency [3] was “inactive”, the outcome [9] was “inactive” and the Potency [5] was “inactive”. The Potency [6] was “inactive”.
In the case of O=c1[nH]c(=O)c2[nH]c(=O)[nH]c2[nH]1, the activity change, negative = cytotoxicity [1] was 1.41% [at 6.97 µM], the cytotoxicity [2] was -14.8% [at 6.97 µM] and the cytotoxicity increase [3] was -13.3% [at 6.97 µM]. The activity change, negative = cytotoxicity [8] was 9.21% [at 6.97 µM], the viability change, negative = cytotoxic [9] was 1.36% [at 6.97 µM] and the max response [4] was 10.6%. The activity change [5] was -9.62% [at 6.97 µM, hits give high values] and the cytotoxicity increase [6] was -0.724% [at 6.97 µM].
